Laboratory results from PubChem BioAssay (Tox21).
Several values for one entry are separate records, joined by “and”; a condition that tells them apart may be missing. Equal entries are not always repeated. Inconclusive results are not listed. Activity calls are given as the source filed them. Unless noted, calls come from the whole dose curve.

Key:
[1] = molecular target: Acetylcholinesterase (Homo sapiens) (UniProt P22303); assay: Acetylcholinesterase (AChE) small molecule antagonists: colormetric cell-based qHTS assay (AID 1347395); note: nearly all actives have a fitted effect of over 30% in size
Acetylcholinesterase (Homo sapiens), sequence (P22303 whole entry, looked up): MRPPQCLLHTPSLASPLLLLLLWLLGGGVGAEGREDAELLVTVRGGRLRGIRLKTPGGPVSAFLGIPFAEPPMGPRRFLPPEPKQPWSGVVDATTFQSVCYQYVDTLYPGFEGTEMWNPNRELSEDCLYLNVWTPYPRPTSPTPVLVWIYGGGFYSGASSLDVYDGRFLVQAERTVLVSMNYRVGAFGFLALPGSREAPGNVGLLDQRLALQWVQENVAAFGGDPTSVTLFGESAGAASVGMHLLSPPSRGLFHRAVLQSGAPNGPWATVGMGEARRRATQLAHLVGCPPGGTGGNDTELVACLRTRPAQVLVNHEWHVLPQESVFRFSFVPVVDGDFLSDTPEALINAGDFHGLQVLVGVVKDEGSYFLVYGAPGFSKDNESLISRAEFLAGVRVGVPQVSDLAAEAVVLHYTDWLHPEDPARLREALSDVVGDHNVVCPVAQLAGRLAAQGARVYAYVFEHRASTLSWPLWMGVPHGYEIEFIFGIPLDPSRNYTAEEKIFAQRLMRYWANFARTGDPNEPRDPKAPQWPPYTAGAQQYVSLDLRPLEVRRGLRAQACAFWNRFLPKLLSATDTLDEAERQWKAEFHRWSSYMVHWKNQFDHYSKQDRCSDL
Outline: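 SH-SY5Y cells attached overnight, exposed to compound 30 min at 37 C, then given DTNB/acetylthiocholine; after 90 min at 37 C, colorimetric thiocholine read gives cellular AChE activity.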

[2] = molecular target: Acetylcholinesterase (Homo sapiens) (UniProt P22303); assay: Acetylcholinesterase (AChE) small molecule antagonists: enzyme-based qHTS assay (AID 1347397); settings: Potency: AChE enzyme activity inhibition; outcome: AChE enzyme activity inhibition; note: nearly all actives have a fitted effect of over 55% in size
Outline: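 Recombinant human AChE (50 mU/mL) preincubated with compound 30 min at room temperature; acetylthiocholine plus DTNB then added, and thiocholine formation read colorimetrically after 10 min at room temperature. DMSO served as vehicle control.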

[3] = molecular target: Acetylcholinesterase (Homo sapiens) (UniProt P22303); assay: Acetylcholinesterase (AChE) small molecule antagonists: fluorescence cell-based qHTS assay (AID 1347398); settings: Potency: AChE activity; outcome: AChE activity; note: nearly all actives have a fitted effect of over 50% in size
Outline: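 SH-SY5Y cells (2000/well), attached overnight, incubated with compound 30 min at 37 C. Acetylthiocholine plus Thiolite Green then added for 40 min at room temperature. Thiocholine fluorescence (Ex/Em 490/520 nm) reports cellular AChE activity.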

[4] = molecular target: Acetylcholinesterase (Homo sapiens) (UniProt P22303); assay: Acetylcholinesterase (AChE) small molecule antagonists: enzyme-based qHTS assay with human liver microsomes (AID 1347399); settings: Potency: qHTS inhibition; outcome: qHTS inhibition; note: nearly all actives have a fitted effect of over 60% in size
Outline: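 Recombinant human AChE (50 mU/mL in the enzyme mix) and human liver microsomes (0.25 mg/mL final) were preincubated with compound and NADPH (0.25 mg/mL final) for 30 min at 37 C. Acetylthiocholine/DTNB was then added; thiocholine was read colorimetrically after 10 min at room temperature.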

[5] = qHTS assay to identify small molecule agonists of the estrogen related receptor (ERR) signaling pathway (AID 1224820; active = well fitted curve in the direction sought with a large enough effect in the repeat runs; an effect the other way counts as inactive or inconclusive)
Outline: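 ERR reporter cell line (from NTP), 2,000 cells/well, incubated 6 h before compound addition, then 18 h at 37 C. Luminescence measured 30 min after One-Glo reagent at room temperature.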

[6] = qHTS assay to identify small molecule agonists of the estrogen related receptor signaling pathway with the pleiotropic PPARgamma coactivator (PGC) (AID 1224823; active = well fitted curve in the direction sought with a large enough effect in the repeat runs; an effect the other way counts as inactive or inconclusive)
Outline: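 PGC/ERR reporter cells seeded 6 h, then exposed to compounds (23 nL in DMSO) for 18 h at 37 C. One-Glo luciferase luminescence read after 30 min at room temperature.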

[7] = test system: estrogen-related receptor alpha (ERRalpha) with PGC-1alpha coactivator, human; assay: qHTS assay to identify small molecule antagonists of the estrogen related receptor signaling pathway with the pleiotropic PPARgamma coactivator (PGC) (AID 1224821);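 note: lower luminescence signal means antagonism of PGC/ERR signalling; nearly all actives have a fitted effect of over 50% in size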
Outline: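 PGC/ERR reporter cell line, plated 6 h before compound addition, then exposed 18 h at 37 °C. Luciferase activity read by luminescence 30 min after One-Glo addition; decrease indicates antagonism.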

[8] = qHTS assay to identify small molecule antagonists of the estrogen related receptor signaling pathway with the pleiotropic PPARgamma coactivator (PGC) cell viability counter screen (AID 1224822; active = well fitted curve in the direction sought with a large enough effect in the repeat runs; an effect the other way counts as inactive or inconclusive;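 note: viability read after 17.5 h compound exposure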)
Outline: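 Seed PGC/ERR cells (2,000/well); incubate 6 h at 37 C/5% CO2; pin-transfer compounds in DMSO; incubate 17.5 h at 37 C; add CellTiter-Fluor; after 30 min read fluorescence.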

[9] = Caspase-3/7 induction in HepG2 cells by small molecules, qHTS assay (AID 1346978; active = well fitted curve in the direction sought with a large enough effect in the repeat runs; an effect the other way counts as inactive or inconclusive; note: nearly all actives have a fitted effect of over 15% in size)
Outline: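 Wild-type HepG2 cells, 2,000/well, settled 5 hr at 37 C and 5% CO2, then compound-treated for 17 hr; caspase-3/7 activity read by luminescent Caspase-Glo 3/7 after 30 min at room temperature.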

[10] = qHTS assay for small molecule agonists of the p53 signaling pathway (AID 651631); note: nearly all actives have a fitted effect of over 15% in size; note: potency is the fitted concentration of half-maximal effect
Outline: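 HCT-116 cells carrying a beta-lactamase reporter under p53 response elements were dosed with compound for 16 h at 37 °C. LiveBLAzer B/G FRET substrate was then added for 2 h at room temperature, and fluorescence intensity was read to detect pathway agonism.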

[11] = qHTS assay for small molecule disruptors of the mitochondrial membrane potential (AID 720635; active = well fitted curve in the direction sought with a large enough effect in the repeat runs; an effect the other way counts as inactive or inconclusive)
Outline: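 HepG2 cells exposed to compound 1 hr at 37C, then Mito-MPS dye 30 min. Ratio read of aggregate (540/590 nm) versus monomer (490/535 nm) fluorescence.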

[12] = molecular target: Glucocorticoid receptor (Homo sapiens) (UniProt P04150); assay: qHTS assay to identify small molecule antagonists of the glucocorticoid receptor (GR) signaling pathway (AID 720692; active = well fitted inhibition curve with a large enough effect in the signal ratio in the repeat runs, not every such curve was filed as active; the % refers to the signal ratio; note: potency is the fitted concentration of half-maximal effect)
Glucocorticoid receptor (Homo sapiens), sequence (P04150 whole entry, looked up): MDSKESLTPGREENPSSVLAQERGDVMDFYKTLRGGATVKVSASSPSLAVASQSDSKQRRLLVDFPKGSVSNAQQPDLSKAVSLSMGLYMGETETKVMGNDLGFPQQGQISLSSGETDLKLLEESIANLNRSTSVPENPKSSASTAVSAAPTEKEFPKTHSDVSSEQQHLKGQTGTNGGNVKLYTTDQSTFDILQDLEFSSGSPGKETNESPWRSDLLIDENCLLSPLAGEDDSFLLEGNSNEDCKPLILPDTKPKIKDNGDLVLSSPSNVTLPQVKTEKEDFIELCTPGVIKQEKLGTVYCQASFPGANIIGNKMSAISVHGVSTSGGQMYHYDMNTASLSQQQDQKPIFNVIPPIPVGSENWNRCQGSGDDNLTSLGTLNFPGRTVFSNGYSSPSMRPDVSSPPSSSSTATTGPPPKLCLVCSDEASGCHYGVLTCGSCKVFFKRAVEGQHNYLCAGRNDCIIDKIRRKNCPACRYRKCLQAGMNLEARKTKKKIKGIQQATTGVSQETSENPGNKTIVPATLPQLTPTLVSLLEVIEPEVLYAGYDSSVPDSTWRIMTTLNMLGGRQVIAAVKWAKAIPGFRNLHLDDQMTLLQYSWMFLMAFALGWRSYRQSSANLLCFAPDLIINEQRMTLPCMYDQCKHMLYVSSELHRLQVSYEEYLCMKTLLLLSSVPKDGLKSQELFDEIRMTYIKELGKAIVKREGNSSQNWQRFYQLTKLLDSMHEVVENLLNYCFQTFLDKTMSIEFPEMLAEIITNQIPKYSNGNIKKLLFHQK
Outline: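 Cells plated, rested 4 h at 37 C/5% CO2; compounds in DMSO pin-transferred; dexamethasone added to 5 nM final; 18 h at 37 C; B/G FRET substrate added, 2 h room temperature; fluorescence measured.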

[13] = qHTS assay to identify small molecule agonists of the estrogen related receptor signaling pathway with the pleiotropic PPARgamma coactivator (PGC) from Tox21 10K library (AID 1224842; active = well fitted curve in the direction sought with a large enough effect in the repeat runs; an effect the other way counts as inactive or inconclusive; note: nearly all actives have a fitted effect of over 15% in size; note: potency is the fitted concentration of half-maximal effect)
Outline: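 PGC/ERR reporter cell line, 2,000 cells per well, incubated 6 h at 37 C before 23 nL compound in DMSO was added. After 18 h at 37 C, One-Glo luminescence read following 30 min at room temperature.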

[14] = qHTS assay to identify small molecule agonists of the estrogen related receptor (ERR) signaling pathway from Tox21 library (AID 1224849); settings: ERR reporter cell line, ONE-Glo luciferase, 18 h; at 92.4 µM (top of the series) unless noted; note: nearly all actives have a fitted effect of over 15% in size
Outline: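 Agonist signal is luciferase luminescence from an ERR reporter cell line treated 18 h at 37 C with DMSO-dissolved compounds, read 30 min after ONE-Glo addition at room temperature.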

[15] = qHTS assay to identify small molecule agonists of H2AX (AID 1224845; active = well fitted activation curve with a large enough effect in the signal ratio in the repeat runs, not every such curve was filed as active; the % refers to the signal ratio)
Outline: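 Wild-type CHO-K1 cells, plated overnight, exposed 3hr at 37C to 15 concentrations (0.76% DMSO final). Lysed, then HTRF anti-pH2AX (S139) cryptate and anti-H2AX-d2 antibodies, 24 hr room temperature; 665/620 nm emission read.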

[16] = molecular target: Nuclear receptor subfamily 1 group I member 2 (Homo sapiens) (UniProt O75469); assay: Human pregnane X receptor (PXR) activation by small molecules, qHTS assay (AID 1346985; active = well fitted curve in the direction sought with a large enough effect in the repeat runs; an effect the other way counts as inactive or inconclusive; note: nearly all actives have a fitted effect of over 40% in size; note: potency is the fitted concentration of half-maximal effect)
Outline: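 DPX-2 cells (HepG2 co-transfected with a PXR response element and a CYP3A4-promoter luciferase construct) were seeded at 2,000 per well, rested 5 hr at 37C, then exposed to DMSO-dissolved compounds for 24 hr. Activation was read as luciferase luminescence.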

[17] = molecular target: Androgen receptor (Homo sapiens) (UniProt P10275); assay: qHTS assay to identify small molecule antagonists of the androgen receptor (AR) signaling pathway (AID 743035; active = well fitted inhibition curve with a large enough effect in the signal ratio in the repeat runs, not every such curve was filed as active; the % refers to the signal ratio; note: potency is the fitted concentration of half-maximal effect)
Androgen receptor (Homo sapiens), sequence (P10275 whole entry, looked up): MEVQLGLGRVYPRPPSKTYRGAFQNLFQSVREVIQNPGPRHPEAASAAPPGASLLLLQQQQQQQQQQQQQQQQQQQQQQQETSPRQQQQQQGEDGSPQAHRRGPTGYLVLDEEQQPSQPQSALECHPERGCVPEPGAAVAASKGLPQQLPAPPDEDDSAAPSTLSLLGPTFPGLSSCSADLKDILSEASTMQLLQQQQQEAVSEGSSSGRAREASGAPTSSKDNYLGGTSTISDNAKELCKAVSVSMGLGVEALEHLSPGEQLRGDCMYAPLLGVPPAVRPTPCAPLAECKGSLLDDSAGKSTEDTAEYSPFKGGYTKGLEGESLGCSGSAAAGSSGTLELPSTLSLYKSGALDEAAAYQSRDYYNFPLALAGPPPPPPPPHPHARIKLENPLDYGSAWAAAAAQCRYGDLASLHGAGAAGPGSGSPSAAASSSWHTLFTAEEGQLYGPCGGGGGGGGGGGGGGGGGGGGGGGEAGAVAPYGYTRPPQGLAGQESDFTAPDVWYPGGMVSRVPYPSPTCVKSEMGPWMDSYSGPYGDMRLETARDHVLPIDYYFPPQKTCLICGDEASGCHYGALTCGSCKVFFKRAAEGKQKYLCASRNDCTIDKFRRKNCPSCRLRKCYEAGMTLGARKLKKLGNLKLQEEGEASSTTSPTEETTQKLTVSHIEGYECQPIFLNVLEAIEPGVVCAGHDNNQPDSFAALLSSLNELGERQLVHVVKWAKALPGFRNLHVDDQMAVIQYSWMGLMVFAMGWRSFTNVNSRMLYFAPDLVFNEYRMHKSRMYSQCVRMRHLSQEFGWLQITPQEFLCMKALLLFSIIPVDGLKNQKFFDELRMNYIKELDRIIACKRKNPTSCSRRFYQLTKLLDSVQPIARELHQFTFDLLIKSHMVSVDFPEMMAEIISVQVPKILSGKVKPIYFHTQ
Outline: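 Antagonism is scored as loss of R1881-driven beta-lactamase reporter expression in HEK293 cells carrying the reporter under a UAS element, after 16 h co-treatment at 37C and a 2 h room-temperature FRET substrate read.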

[18] = molecular target: Androgen receptor (Homo sapiens) (UniProt P10275); assay: qHTS assay to identify small molecule agonists of the androgen receptor (AR) signaling pathway using the MDA cell line (AID 743040; active = well fitted curve in the direction sought with a large enough effect in the repeat runs; an effect the other way counts as inactive or inconclusive; note: nearly all actives have a fitted effect of over 20% in size; note: potency is the fitted concentration of half-maximal effect)
Outline: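 MDA-kb2 breast carcinoma cells carrying MMTV-luciferase (responsive to AR and GR), plated 5 h then treated 16 h with compounds at 37C, 0% CO2. Read-out was ONE-Glo luminescence after 30 min at room temperature.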

[19] = molecular target: Androgen receptor (Homo sapiens) (UniProt P10275); assay: qHTS assay to identify small molecule antagonists of the androgen receptor (AR) signaling pathway using the MDA cell line (AID 743042; active = well fitted curve in the direction sought with a large enough effect in the repeat runs; an effect the other way counts as inactive or inconclusive; note: nearly all actives have a fitted effect of over 55% in size)
Outline: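 MDA-kb2 breast carcinoma cells carrying MMTV-luciferase (AR/GR responsive) were co-treated with compounds and the agonist R1881 for 16 h at 37C. Inhibition read as ONE-Glo luminescence; CellTiter-Fluor fluorescence measured in parallel for cytotoxicity.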

[20] = molecular target: Androgen receptor (Homo sapiens) (UniProt P10275); assay: qHTS assay to identify small molecule agonists of the androgen receptor (AR) signaling pathway (AID 743036; active = well fitted activation curve with a large enough effect in the signal ratio in the repeat runs, with a control signal flat, not every such curve was filed as active; the % refers to the signal ratio; note: potency is the fitted concentration of half-maximal effect)
Outline: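 AR-UAS-bla HEK293 cells, plated 4 h before dosing, were treated with compound for 16 h at 37C. beta-Lactamase reporter read after 2 h with LiveBLAzer B/G FRET substrate at room temperature.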
% is set by controls: 0 for no effect and ±100 for the full control effect.

N#CCCNCCC#N
inactive: Potency [1] | Potency [2] | Potency [3] | Potency [4]

C[N+]1(C)[C@@H]2CC(OC(=O)[C@H](CO)c3ccccc3)C[C@H]1[C@@H]1O[C@@H]12 (some centres undefined)
inactive: Potency [1] | Potency [2] | Potency [3] | Potency [4]

Cc1c2ccncc2c(C)c2c1[nH]c1ccccc12
inactive: Potency [5] | Potency [6]

c1ccc2c(N3CCNCC3)cccc2c1
inactive: Potency [5] | Potency [7] | Potency [8] | Potency [6]

C[N+]1(C)C2CC(OC(=O)[C@H](CO)c3ccccc3)CC1C1OC12 (some centres undefined)
inactive: Potency [8]

O=[N+]([O-])c1ccccc1Cl
inactive: Potency [9]

O=C(O)/C=C/C(=O)O
inactive: Potency [10] | Potency [11] | Potency [12] | Potency [13] | activity change, positive = activation [14] 4.47% and 1.26% | Potency [1] | Potency [2] | Potency [3] | Potency [4]

O=[N+]([O-])/C=C/c1ccc2c(c1)OCO2
inactive: Potency [5] | Potency [6]

COC[C@H]1OC(=O)c2coc3c2[C@@]1(C)C1=C(C3=O)C2CCC(=O)[C@@]2(C)C[C@H]1OC(C)=O (some centres undefined)
inactive: Potency [5] | Potency [7] | Potency [8] | Potency [6]

Cc1nccc2c1[nH]c1ccccc12
inactive: Potency [5] | Potency [8]

C[N+](C)(C)CC#CCOC(=O)Nc1cccc(Cl)c1
inactive: Potency [5] | Potency [7] | Potency [6]

Clc1nc(Cl)c(Cl)c(Cl)c1Cl
inactive: Potency [13] | Potency [15] | Potency [1] | Potency [2] | Potency [3] | Potency [4]

Cc1o[nH]c(=O)c1CC(N)C(=O)O (centres undefined)
inactive: Potency [8]

Cc1ccc([N+](=O)[O-])c(C)c1
inactive: activity change, positive = activation [14] -82.5% | Potency [1] | Potency [2] | Potency [3] | Potency [4]

CN1CCC[C@@H]1Cc1c[nH]c2ccc(Nc3ncccc3[N+](=O)[O-])cc12
inactive: Potency [5] | Potency [7] | Potency [6]

O=C1OC(=O)c2c(Br)c(Br)c(Br)c(Br)c21
inactive: Potency [15] | Potency [9] | Potency [1] | Potency [2] | Potency [3] | Potency [4]

CN1[C@@H]2CC[C@@H]1CC(OC(=O)C(CO)c1ccccc1)C2 (some centres undefined)
inactive: Potency [15]

O=Nc1ccc(Nc2ccccc2)cc1
inactive: Potency [9] | Potency [1] | Potency [2] | Potency [3] | Potency [4]
active: Potency [10] 61.1 µM | Potency [13] 9.74 µM | activity change, positive = activation [14] -79.9%

CN1CC[C@@]2(C)c3cc(O)ccc3N(C)C12 (some centres undefined)
inactive: Potency [5] | Potency [6]

O[C@H]1[C@H]2[C@H](O)CCCN2C[C@H]1O
inactive: Potency [11] | Potency [12] | Potency [16]

CN1[C@H]2CC[C@@H]1[C@@H](C(=O)O)[C@@H](OC(=O)c1ccccc1)C2
inactive: Potency [16]

C[N+]1(C)[C@@H]2CC[C@H]1CC(OC(=O)c1c[nH]c3ccccc13)C2 (some centres undefined)
inactive: Potency [17] | Potency [18] | Potency [19] | Potency [16]

C[C@]12CCC(=O)C=C1C=C[C@@H]1[C@@H]2CC[C@@]2(C)[C@H]1CC[C@@]2(O)CCC(=O)O
inactive: Potency [11] | Potency [17] | Potency [19] | Potency [16]
active: Potency [12] 9.1 µM | Potency [20] 3.62 µM | Potency [18] 12.7 µM

CC(=O)Oc1ccc2c3c1O[C@H]1[C@@H](OC(C)=O)C=C[C@H]4[C@@H](C2)N(C)CC[C@@]341
inactive: Potency [10] | Potency [12] | Potency [16]

CCC1(c2cnc[nH]2)Cc2ccccc2C1
inactive: Potency [1] | Potency [2] | Potency [3] | Potency [4]

O=C1CCCCC1CN1CCCCC1 (centres undefined)
inactive: Potency [10] | Potency [11] | Potency [17] | Potency [20] | Potency [18] | Potency [19] | Potency [16]

C/C(=C\c1csc(C)n1)[C@@H]1C[C@@H]2O[C@]2(C)CCC[C@H](C)[C@H](O)[C@@H](C)C(=O)C(C)(C)[C@@H](O)CC(=O)O1
inactive: Potency [18] | Potency [19]
active: Potency [17] 0.0239 µM | Potency [16] 7.94 µM

CCCC(C)(COC(N)=O)COC(=O)NC1CC1 (centres undefined)
inactive: Potency [11] | Potency [12] | Potency [16]
